Bioassay records (PubChem)
An excerpt weighted towards active compounds, which were near 2.9% of everything screened.
MRP reversal = MRP-mediated drug resistance reversal; H69AR cells + 2 uM doxorubicin, CellTiter-Glo, 72 h; differential viability (reversal), % at 10 µM; hit rate 0.04% among 85,000;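 active = viability drop by adding the cancer drug above about 55%, with treated viability meeting a 40% cutoff, limit read from the data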;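 note: viability without doxorubicin minus viability with 2 µM doxorubicin for each compound; larger differential means the compound sensitizes cells more to doxorubicin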
MRP1 act = activators of MRP-1; viability increase, % at 10 µM; hit rate 0.61% among 140,000; H69AR cells + doxorubicin, viability rescue, CellTiter-Glo;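 active = viability gain under doxorubicin at or above a set limit, the compound median plus 3 SD, cut at about 4.7% in these data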;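 note: MRP-1 overexpressing cells given doxorubicin 25 µM after compound pretreatment; 18-22 h compound pretreatment then 72 h with doxorubicin before readout; 0% = doxorubicin-only wells and 100% = vehicle-treated cells without doxorubicin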
ERa SRC1 inh = blocks coactivator binding to human estrogen receptor alpha | TR-FRET ER-alpha LBD / SRC-1 peptide, estradiol-bound | inhibition, % at 25.6 µM | hit rate 1.7% among 86,000 | AID 629; in the data active = inhibition above about 50%;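 note: 0% = receptor plus peptide control and 100% = peptide only without receptor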
Target sequence (P03372 whole entry, looked up, the tested form may be a part): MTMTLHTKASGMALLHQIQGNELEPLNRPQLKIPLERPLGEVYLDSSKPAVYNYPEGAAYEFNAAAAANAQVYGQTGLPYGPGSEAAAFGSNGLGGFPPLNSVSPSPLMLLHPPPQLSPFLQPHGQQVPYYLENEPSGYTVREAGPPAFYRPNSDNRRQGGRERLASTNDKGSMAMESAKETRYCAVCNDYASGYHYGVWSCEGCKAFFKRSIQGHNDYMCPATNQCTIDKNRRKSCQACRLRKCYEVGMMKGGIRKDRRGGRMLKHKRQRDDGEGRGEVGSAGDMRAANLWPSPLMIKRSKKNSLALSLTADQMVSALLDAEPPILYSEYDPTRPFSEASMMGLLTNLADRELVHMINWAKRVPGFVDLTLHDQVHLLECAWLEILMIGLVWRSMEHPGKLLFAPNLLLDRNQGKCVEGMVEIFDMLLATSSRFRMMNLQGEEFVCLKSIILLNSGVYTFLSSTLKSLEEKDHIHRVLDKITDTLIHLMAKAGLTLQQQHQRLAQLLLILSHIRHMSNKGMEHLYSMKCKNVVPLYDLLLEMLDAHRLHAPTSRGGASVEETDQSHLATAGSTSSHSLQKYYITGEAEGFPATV
ERa coact pot = ER-alpha (human) coactivator binding potentiation; P03372; TR-FRET ERalpha-LBD/SRC-Cy5 coactivator binding, 2 h; 100 = basal binding, no effect; coactivator binding (% of control), % at 25.6 µM; hit rate 1.3% among 86,000; AID 639; in the data active = activity above about 200%;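 note: binding measured in presence of low estradiol as agonist stimulus; 0% = peptide alone without receptor and 100% = receptor with peptide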
ERb coact inh = ER-beta (human) coactivator binding inhibition. inhibition, % at 25.6 µM. hit rate 1.3% among 86,000. TR-FRET ER-beta LBD / SRC1-Cy5 peptide binding; receptor agonist-loaded with 1 µM estradiol;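 active = compounds whose percent inhibition of the receptor-coactivator binding signal exceeds about 50% in the single-dose screen, limit read from the data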;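 note: 0% = receptor plus peptide wells without compound and 100% = peptide-only wells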
Smad3 FoxH1 inh = inhibitors of human Smad3 transcription factor binding; P84022; TR-FRET Smad3/Dy647-FoxH1 peptide binding, europium anti-His; inhibition, % at 25 µM; hit rate 0.29% among 88,000; AID 630;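 active = compounds that reduce the energy-transfer binding signal between the protein and its labelled peptide by more than half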;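 note: 0% = Smad3 plus labelled peptide maximal FRET and 100% = peptide-only background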
* marks the source's active call; other numbers are inactive results; i = inactive; nt = no result shown; [ ] = dose if it differs, or a comment.

SMILES | MRP reversal | MRP1 act | ERa SRC1 inh | ERa coact pot | ERb coact inh | Smad3 FoxH1 inh
CC(C)C(=O)N=C1NC(=O)CS1 | nt | 0.6 | nt | nt | nt | nt
Brc1ccc2c(c1)c1nc3ccccc3nc1n2CCN1CCOCC1 | 4.8 | nt | 55.8*[fluorescence artefact?] | 99.5 | 44.8 | 10.0
CCC(C)NS(=O)(=O)c1ccc(NC(=O)c2c(-c3ccccc3)noc2C)cc1 (centres undefined) | 21.0 | -1.1 | -0.1 | 87.1 | -4.5 | 7.9
COc1cc(O)c2c(O)c3c(c4c2c1[C@]1(C4)C(C)=CCCC1(C)C)[C@H](O)[C@@]1(O)CC(=O)C(C(N)=O)=C(O)[C@]1(O)C3=O | nt | nt | nt | nt | nt | 45.6
O=[N+]([O-])c1ccc(N/N=C/c2ccccc2)c(F)c1 | nt | 5.2* | nt | nt | nt | nt
O=C1c2ccccc2C(=O)N1Cc1nc2ccccc2c(=O)n1Cc1ccco1 | 21.9 | nt | 59.5*[fluorescence artefact?] | 249.0* | 57.7*[fluorescence artefact?] | -8.0
O=c1oc2ccc3ccccc3c2cc1-c1nnc(-c2cccs2)o1 | nt | -1.0 | nt | nt | nt | nt
C[C@H]1CCCC2(CC[N+](C)(CCC[N+](C)(C)C)CC2)C1 (some centres undefined) | nt | nt | nt | nt | nt | 14.5
Cc1c(N2C(=O)c3ccc4c5c(ccc(c35)C2=O)CC4)c(=O)n(-c2ccccc2)n1C | -7.3 | 1.8 | 95.4*[fluorescence artefact?] | -0.9 | 91.7*[fluorescence artefact?] | 43.2
COc1ccc(OC)c(C(c2nnnn2Cc2ccccc2)N2CCC(C(N)=O)CC2)c1 (centres undefined) | -2.7 | -0.4 | -9.3 | 112.6 | 0.3 | -20.0
COc1ccc(Cn2c(-c3ccco3)nc3oc4ccccc4c(=O)c3c2=O)cc1 | -13.5 | 0.3 | 44.7 | 144.8 | 26.7 | -31.3
O=C(O)c1oc(C(=O)O)c(C(=O)O)c1C(=O)O | nt | nt | nt | nt | nt | 3.1
O=C(c1cccc(C(=O)N2CCN(c3ncccn3)CC2)c1)N1CCN(c2ncccn2)CC1 | 10.8 | -2.2 | -10.9 | 95.6 | -11.4 | -13.5
O=S(=O)(c1cccc(C(F)(F)F)c1)N1c2ccccc2-n2cccc2[C@H]1c1cccnc1 | nt | nt | nt | nt | nt | 31.2
CC(C)n1c(NCCc2ccccc2)nc2c1c(=O)n(C)c(=O)n2C | -5.2 | 1.4 | -4.2 | 96.0 | -5.8 | -4.2
CC1CCc2c(C(=O)OCC(=O)Nc3cccc(S(=O)(=O)N4CCCCCC4)c3)csc2C1 (centres undefined) | nt | 5.1* | nt | nt | nt | nt
COc1ccccc1NC(=O)C(C)NS(=O)(=O)c1ccccc1 (centres undefined) | 1.9 | -0.2 | 5.7 | 115.0 | 2.3 | -0.6
Nc1ccc(N2CCN(C(=O)c3ccco3)CC2)cc1 | 6.4 | -3.7 | 84.8*[fluorescence artefact?] | 3.0 | 55.5*[fluorescence artefact?] | 8.3
O=C(Nc1ccc(N2CCCCC2)c(Cl)c1)c1ncn[nH]1 | nt | 8.8* | nt | nt | nt | nt
Cc1ccc2cc(C#N)c(N3CCCN(S(=O)(=O)c4ccccc4)CC3)nc2c1C | 0.2 | nt | 39.0 | 362.6*[fluorescence artefact?] | 54.7*[fluorescence artefact?] | 9.0
N#Cc1c(N)sc(=S)c2c1CCCCC2 | 8.8 | -1.4 | 36.4 | 50.7 | 57.0*[fluorescence artefact?] | 9.6
COc1ccc(OC)c(NC(=O)Cc2nn(C)c(=O)c3ccccc23)c1 | -2.3 | -2.2 | -47.9 | 110.6 | -23.2 | 4.0
COc1cccc(=O)c2c(C)n(C)c(C)c12 | 3.7 | -0.7 | 37.5 | 71.9 | 50.8*[fluorescence artefact?] | 15.3
Cc1ccc(C(=O)c2c(C)oc3c2C(=O)C(=O)c2ccccc2-3)cc1 | 0.1 | -6.4 | -12.0 | 85.2 | -8.4 | 39.6
NCCN1C(=O)c2ccccc2[C@@]1(O)c1ccc(Cl)cc1 | nt | nt | nt | nt | nt | 9.7
SMILES | MRP reversal | MRP1 act | ERa SRC1 inh | ERa coact pot | ERb coact inh | Smad3 FoxH1 inh
COC(=O)c1cn(NC(=O)c2cc(OC)cc(OC)c2)c(=O)c2ccccc12 | 27.6 | -2.6 | 23.6 | 179.8 | 14.1 | -2.3
O=C(Nc1nc2ccccc2[nH]1)C1CC(=O)N(c2ccc3c(c2)OCCO3)C1 (centres undefined) | 3.2 | -1.1 | 67.7*[fluorescence artefact?] | 52.8 | 43.2 | -8.4
COC(=O)[C@@]1(Cc2ccc(OC)cc2)[C@H]2c3cc(C(=O)N4CCCC4)n(CCSCCO)c3C[C@H]2CN1C(=O)c1ccccc1 | nt | -3.2 | nt | nt | nt | nt
NC(=[SH+])[N-]/N=C/c1ccccn1.O=S(=O)(O)O.[Fe] | nt | nt | nt | nt | nt | 50.5
Cc1ccc2ccc(C3C(=O)c4ccccc4C3=O)nc2c1 | -7.2 | nt | 11.1 | 395.3* | 2.5 | 30.6
COc1ccccc1/C=N/NC(=O)CC(=O)NCc1cccnc1 | nt | -0.7 | nt | nt | nt | nt
O=C(C[n+]1ccc2ccccc2c1)c1ccc2ccc3ccccc3c2c1 | nt | nt | nt | nt | nt | 81.3*
COC(=O)c1ccc(COc2ccc3c(C)c(C)c(=O)oc3c2C)o1 | 4.5 | 0.9 | 7.1 | 444.5*[fluorescence artefact?] | 13.5 | -43.6
Cc1ccc(NC(=O)COC(=O)c2csc3c2CCC(C)C3)cc1S(=O)(=O)N1CCCCC1 (centres undefined) | nt | 4.6 | nt | nt | nt | nt
COc1ccc(O[C@H]2C=C[C@@H](c3ccccc3)O[C@@H]2CO/N=C(\C)CCC(=O)OC[C@H]2O[C@H](c3ccccc3)C=C[C@@H]2Oc2ccc(OC)cc2)cc1 | nt | -2.9 | nt | nt | nt | nt
CCN1CCn2c3c(c4cc(C)ccc42)CCCC31 (centres undefined) | -1.3 | -0.3 | 34.2 | 79.4 | 55.5*[fluorescence artefact?] | -6.8
Cc1ccc(-n2c(=O)c(C#N)cc3c(=O)n4cccc(C)c4nc32)cc1 | -5.0 | -0.9 | 62.3* | 140.4 | 51.9* | 15.3
CN(Cc1ccccc1)c1ncnc2c1cnn2-c1ccccc1 | 2.2 | 5.3* | -0.5 | 106.9 | -8.9 | 6.2
CCOC(=O)C1=C(O)/C(=C\c2ccc(CNS(=O)(=O)c3ccc(Br)cc3)o2)N=C1C | nt | -2.3 | nt | nt | nt | nt
O=C(COC(=O)C1CCN(S(=O)(=O)c2cc([N+](=O)[O-])ccc2Cl)CC1)Nc1ncc(Cl)cc1Cl | -6.3 | -2.1 | 78.4*[fluorescence artefact?] | 17.8 | 80.2*[fluorescence artefact?] | 27.0
COC(=O)c1ccc2c(=O)n(CCCCCC(=O)NCc3ccccn3)c(=O)[nH]c2c1 | 11.2 | 1.2 | -2.5 | 128.9 | -16.3 | 5.5
O=C(NC(=O)c1ccncc1)NC(c1ccccc1)c1ccccc1 | 6.8 | -2.7 | -3.9 | 101.2 | 7.6 | 9.8
C=C(Br)CN(C)CC(=C)Br | nt | nt | nt | nt | nt | -0.4
c1cc2c3c(cccc3c1)C(N1CCN(C3=Nc4cccc5cccc3c45)CC1)=N2 | -3.7 | nt | 33.8 | 203.2*[fluorescence artefact?] | 10.1 | -4.7
Cc1nc(SCC(=O)Nc2ccc(F)cc2)c2oc3ccccc3c2n1 | -5.8 | -1.5 | 10.5 | 148.6 | 22.8 | 17.5
O=P(Cc1ccccn1)(c1ccccc1)c1ccccc1 | nt | -1.7 | nt | nt | nt | nt
COC(=O)c1ccc2c(=O)n(CCCCCC(=O)NCc3ccccc3)c(=O)[nH]c2c1 | -9.3 | -1.5 | 84.7*[fluorescence artefact?] | 72.3 | 52.4*[fluorescence artefact?] | 2.3
Cc1ccc(NC(=O)CSc2nnc(-c3cccs3)n2Cc2ccco2)cc1 | 12.8 | 6.1* | -2.0 | 96.3 | -15.1 | 15.0
CCOC(=O)c1c(NC(=O)CSc2nc(C)cc(C)c2C#N)sc(C(C)=O)c1C | 8.4 | 0.1 | 61.2*[fluorescence artefact?] | 678.1*[fluorescence artefact?] | 49.1 | i
Cc1ccc(CNc2nc3ccccc3n3nnnc23)cc1 | -2.8 | -4.5 | 50.7* | 208.7*[fluorescence artefact?] | 37.5 | 11.2
O=C(Cc1csc(-c2ccccc2)n1)Nc1ccc(C(F)(F)F)cc1 | nt | -0.8 | nt | nt | nt | nt
CCOC(=O)c1c(-c2cccc([N+](=O)[O-])c2)csc1NC(=O)C1CC1 | nt | -2.1 | nt | nt | nt | nt
Nc1ccc(S(=O)(=O)c2ccc(NC(=O)c3cccnc3)cc2)cc1 | nt | nt | nt | nt | nt | 56.7*
